Source: PubChem
An excerpt weighted towards active compounds, which were near 27% of everything screened.
sEH inh – inhibitors of human soluble epoxide hydrolase | recombinant human sEH enzymatic activity assay | inhibition, % at 2 µM | 91,000 compounds, 0.34% hits; in the data active = inhibition above about 80%
Target sequence (P34913 whole entry, looked up): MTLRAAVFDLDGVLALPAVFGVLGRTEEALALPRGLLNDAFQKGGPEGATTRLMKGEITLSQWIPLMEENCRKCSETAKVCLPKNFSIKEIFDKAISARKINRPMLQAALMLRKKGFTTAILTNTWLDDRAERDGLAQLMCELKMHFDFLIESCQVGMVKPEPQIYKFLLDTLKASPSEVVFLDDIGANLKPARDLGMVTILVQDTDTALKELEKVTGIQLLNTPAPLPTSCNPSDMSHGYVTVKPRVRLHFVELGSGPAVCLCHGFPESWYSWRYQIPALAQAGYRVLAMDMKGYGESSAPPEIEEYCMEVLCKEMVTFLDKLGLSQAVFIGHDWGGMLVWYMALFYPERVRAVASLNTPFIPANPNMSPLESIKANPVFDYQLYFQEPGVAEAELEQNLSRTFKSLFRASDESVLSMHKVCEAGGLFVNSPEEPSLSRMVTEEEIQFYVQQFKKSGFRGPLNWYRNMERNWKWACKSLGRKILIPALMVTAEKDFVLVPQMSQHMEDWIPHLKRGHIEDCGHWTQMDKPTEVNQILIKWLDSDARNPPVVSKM
CYP2C9 inhib – blocks human cytochrome P450 2C9; 96,000 compounds, 20% hits; P11712; AID 777; CYP2C9 Supersomes, luciferin-H conversion, luminescence; inhibition, % at 5 µM;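 active = blocking of liver enzyme CYP2C9 beyond about 50% at 5 µM, limit read from the data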
CYP2C9 activ – CYP2C9 (human) activation; AID 1024; activation factor at 5 µM; recombinant CYP2C9, luciferin-H conversion, luminescence; stronger effect = higher value; factor 1 = untreated enzyme, 0 = blocked; P11712; 96,000 compounds, 1.4% hits;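 active = activation factor of 2 or more for CYP2C9 at a 5 µM dose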;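 also: 0 = sulfaphenazole-blocked wells and 1 = vehicle-only wells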
sEH act – increases human soluble epoxide hydrolase activity | activation, % at 2 µM | AID 717 | P34913 | 91,000 compounds, 0.04% hits | purified human sEH enzymatic activity, activator screen; in the data active = activation above about 37%
CYP2C19 inh – human CYP2C19 inhibition; P33261; CYP2C19 Supersomes, luciferin-H EGE luminescence, 30 min; inhibition, % at 5 µM; 96,000 compounds, 21% hits;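 active = CYP2C19 inhibition above a set limit at 5 µM in the primary screen, cut at about 50% in these data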;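 also: plate controls were negative control wells for no effect and 2.5 mM tranylcypromine positive control for full effect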
CYP2C19 activ – increases human CYP2C19 enzyme activity; AID 1025; activation factor at 5 µM; P33261; 96,000 tested, under 10 active; recombinant CYP2C19, luciferin-H EGE luminescence; stronger effect = higher value; 0 = fully inhibited enzyme, 1 = untreated enzyme;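 active = activation factor of at least 2 at 5 µM in the primary screen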;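 also: 0 = wells with 2.5 mM tranylcypromine and 1 = vehicle-only wells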
* marks the source's active call; other numbers are inactive results; . = no result shown.

SMILES	sEH inh	CYP2C9 inhib	CYP2C9 activ	sEH act	CYP2C19 inh	CYP2C19 activ
COc1ccc(/C=N/Nc2nccnc2Cl)cc1	5.7	36.6	0.6	-9.0	77.4*	0.2
CCOC(=O)Cc1csc(NC(=O)c2sc3nc4ccc(CC)cc4cc3c2N)n1	1.6	62.6*	0.4	0.7	41.2	0.6
Brc1ccc(-c2nc(N/N=C/c3cccnc3)c3ccccc3n2)cc1	-3.0	64.0*	0.4	5.5	43.1	0.6
Cc1ccc(-c2cc(C(=O)N3CCN(C(=O)c4ccco4)CC3)no2)cc1	10.9	53.6*	0.5	-6.3	78.5*	0.2
CCOC(=O)C(C(=O)Nc1ccc(C)cc1)C1CCCCC1 (stereo not drawn)	13.5	56.3*	0.4	-14.7	79.3*	0.2
CC(=O)N1CCN(C(=O)CCc2nc3ccccc3c(=O)[nH]2)CC1	4.9	14.1	0.9	-2.3	13.9	0.9
CC1CCCN(C(=O)C(Cc2ccccc2)n2cccc2)C1 (stereo not drawn)	9.8	28.0	0.7	-7.7	67.0*	0.3
Cc1nn(CCC(=O)NNC(=S)Nc2ccc(Cl)cc2)c(C)c1[N+](=O)[O-]	7.7	.	.	-2.7	.	.
O=c1c2ccccc2nc(SCc2cn3ccsc3n2)n1-c1ccccc1	.	93.7*	0.1	.	83.7*	0.2
COc1ccccc1NC(=S)N(CCc1nc2cc(C)c(C)cc2[nH]1)Cc1cccnc1	7.1	-82.5	1.8	-6.1	19.2	0.8
CCc1c(C)nc2[nH]nc(NC(=O)C(F)(F)F)n2c1=O	7.5	10.4	0.9	-7.8	2.6	1
COc1ccccc1C(=O)Nc1ccc(S(=O)(=O)N2CCc3ccccc32)cc1	-9.1	88.7*	0.1	7.0	72.7*	0.3
Cc1cc(C(=O)CSc2nnnn2-c2ccccc2)c(C)n1CC1CCCO1 (stereo not drawn)	1.7	-12.2	1.1	-0.6	7.0	0.9
CCCCOc1ccc(-c2nc(=S)[nH][nH]2)cc1	11.2	16.4	0.8	-11.7	3.0	1
Cn1c(=O)n(Cc2ccccc2)c(=O)c2c1nc1n2CCCN1Cc1ccccc1	-17.3	1.4	1	18.6	16.9	0.8
CCOC(=O)c1cnc(SC)nc1Oc1cccc(NC(=O)c2cccc(Cl)c2Cl)c1	1.6	74.5*	0.3	-2.8	13.6	0.9
O=C1c2cccnc2C(=O)N1C1CCCCC1	-12.5	12.7	0.9	14.7	10.6	0.9
O=C(NC(=S)Nc1ccc(N2CCOCC2)c(Cl)c1)C(c1ccccc1)c1ccccc1	-3.1	76.1*	0.2	4.0	10.2	0.9
COc1ccc(/C=N/NC2=NCCCCC2)cc1	7.8	10.9	0.9	-5.6	7.7	0.9
COC(=O)c1cc(=O)n(CCc2ccc(OC)cc2)c(=Nc2ccc(F)c(Cl)c2)s1	.	55.5*	0.4	.	27.5	0.7
COc1ccc(OC)c(NC(=O)CCN2CCCCCC2)c1	4.4	.	.	-1.3	.	.
COc1cc(/C=C2\SC(c3ccc(C)cc3)=NC2=O)cc(OC)c1O	7.1	81.7*	0.2	-7.1	70.7*	0.3
C=CCOC(=O)C1=C(C)OC(N)=C(C#N)C1c1ccoc1 (stereo not drawn)	11.7	34.0	0.7	-9.2	82.5*	0.2
Cc1ccc(S(=O)(=O)CNC(=S)c2ccc3ccccc3c2)cc1	-16.0	60.2*	0.4	15.7	60.4*	0.4
O=C(Nc1ccc(N2CCN(C(=O)c3ccccc3)CC2)cc1)c1ccc(Br)o1	22.4	29.9	0.7	-24.3	10.4	0.9
SMILES	sEH inh	CYP2C9 inhib	CYP2C9 activ	sEH act	CYP2C19 inh	CYP2C19 activ
Cc1cc(NC(=O)CSc2nc(-c3ccccc3)c(C#N)c(=O)[nH]2)no1	10.6	70.2*	0.3	-9.3	8.5	0.9
Cc1ccc(S(=O)(=O)N2CCCCC2)cc1C(=O)Nc1ncn[nH]1	.	-97.4	2*	.	-2.1	1
O=C(CCN1CCCCC1)Nc1ccc(Br)cc1	5.2	.	.	-3.9	.	.
CC(CC(=O)NCc1cccnc1)c1ccccc1 (stereo not drawn)	12.7	.	.	-8.2	.	.
Cc1noc(C)c1S(=O)(=O)N(CCc1ccccc1)Cc1ccccc1	.	76.2*	0.2	.	40.9	0.6
COc1ccc(NC(=O)CN(C)S(=O)(=O)c2ccccc2)c([N+](=O)[O-])c1	-20.7	25.9	0.7	23.1	16.0	0.8
CCC(C)(C)n1nnnc1C(c1ccc(OC)c(OC)c1)N1CCN(c2ccc(F)cc2)CC1 (stereo not drawn)	9.2	.	.	-7.8	.	.
CCOC(=O)c1csc(NC(=O)c2ccccc2)n1	.	42.6	0.6	.	74.3*	0.3
Cc1ccc(-c2cnc(-c3ccncc3)o2)cc1	-28.8	63.5*	0.4	26.9	98.0*	0
O=C(Nc1ccccc1)c1ccc(S(=O)(=O)N2CCOCC2)cc1	29.3	12.6	0.9	-28.7	7.0	0.9
CC1(C)CC(NCc2ccc3c(c2)OCO3)CCO1 (stereo not drawn)	13.1	12.3	0.9	-10.6	24.6	0.8
CCN(CC)CCc1c(C)[nH]c(C(=O)OCc2ccccc2)c1C	-3.9	8.0	0.9	5.4	6.8	0.9
N#C/C(=C\c1ccc(Sc2nc3ccccc3[nH]2)o1)c1ccccc1	-11.8	95.3*	0	5.6	86.2*	0.1
COC(=O)CNC(=O)Cc1c(F)cccc1Cl	.	-7.3	1.1	.	-10.7	1.1
CCCc1cc(C(=O)Nc2nccs2)cs1	21.8	52.5*	0.5	-21.2	40.4	0.6
Cc1ccc2nc(C3CCN(CC(=O)N4CCCCCC4)CC3)[nH]c2c1	-15.2	9.9	0.9	16.0	3.7	1
CCCn1cc(S(=O)(=O)CC(=O)N2CCc3ccccc32)c2ccccc21	.	78.9*	0.2	.	86.6*	0.1
COc1ccccc1NC(=O)Nc1ccnn1C1CCCCC1	.	44.2	0.6	.	56.2*	0.4
CC1CCc2cc(F)ccc2N1C(=O)CSc1nnc2c3ccccc3n(C)c2n1 (stereo not drawn)	.	55.1*	0.4	.	47.2	0.5
COc1ccc(NC(=O)CSC2CCCCC2)cc1	24.2	50.8*	0.5	-24.1	97.5*	0
Cc1cc(C)n(C(=O)c2cc3c(s2)CCCC3)n1	2.0	1.2	1	-2.3	0.6	1
Cn1c(CSc2nc3ccccc3s2)n[nH]c1=S	7.2	12.7	0.9	-9.0	53.6*	0.5
O=C(CCCOc1ccc(Cl)cc1Cl)n1nnc2ccccc21	2.8	.	.	-2.9	.	.
Cc1ccc(Cn2c(N)c(S(=O)(=O)c3cccs3)c3nc4ccccc4nc32)cc1	29.8	8.7	0.9	-29.2	-2.1	1
O=C(Nc1ccc2c(c1)OCO2)c1cccs1	5.7	25.9	0.7	-0.4	42.7	0.6
COc1ccc(S(=O)(=O)N(C)CC(=O)Nc2ccc(C(F)(F)F)cc2)cc1Cl	-14.4	56.6*	0.4	10.4	6.7	0.9
CCOC(=O)c1ccc(NC(=O)C2=C(C)Nc3nc(CCCO)nn3C2c2ccc(OC)cc2)cc1 (stereo not drawn)	-8.7	.	.	10.0	.	.
